Consider 134 sequences from a collection of fitness landscapes (doi:10.1038/s41467-024-54723-y).

In all, about 18,000 sequences were measured (“TetR repression strength (sort-seq, GFP reporter)”: median about 0.23, highest 2% from about 0.68 on). This is one part of a sample in which the highest values are shown more often than they occur.

Sequence of TetR (class B, Tn10) (P04483 whole entry): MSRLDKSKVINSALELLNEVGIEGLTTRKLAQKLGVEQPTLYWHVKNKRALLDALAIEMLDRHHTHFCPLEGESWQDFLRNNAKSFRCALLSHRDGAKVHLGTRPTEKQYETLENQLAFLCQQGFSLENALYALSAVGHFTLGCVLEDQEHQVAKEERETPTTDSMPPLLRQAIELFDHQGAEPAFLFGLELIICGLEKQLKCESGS

The target of the assay is TetR (class B, Tn10) (UniProt P04483). Put plainly: TetR repression strength (sort-seq, GFP reporter) (relative to tetO2 = 1); higher = stronger repression. Conditions: E. coli. A digest of the protocol:
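Escherichia coli SIG10-MAX cells carried a low-copy plasmid library in which eight operator positions were randomized between a constitutive promoter and sfGFP, and TetR was expressed constitutively. After 5 h of growth at 37 °C in LB with 50 µg/mL chloramphenicol, 10^6 cells were FACS-sorted into 13 fluorescence bins, and each bin was Illumina-sequenced. Repression strength was the top bin index plus one minus the read-weighted mean bin, divided by the value for the unaltered operator. Across three independent transformations, only library members with ≥30 reads in every replicate and a CV ≤0.5 were averaged.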
For the sequence TCCCTATCAGTGAAAGAGA, the TetR repression strength worked out at 0.784.
TCCCATGGAGTGATAGAGA gave a TetR repression strength of 0.548.
For TCCCATAGAGTGCGTGAGA, the TetR repression strength was 0.18.
For TCCCCACAAGTGGATGAGA, the TetR repression strength was 1.22.
As to TCCCCAAAAGTCATGGAGA, the TetR repression strength came out at 0.
For the sequence TCCCCTATAGTGCTAGAGA, the TetR repression strength worked out at 0.285.
For the sequence TCCCCAATAGTAGATGAGA, the TetR repression strength came out at 0.672.
In the case of TCCCGGCGAGTAGAAGAGA it was 0.418.
In turn, TCCCACCAAGTACAGGAGA gave a TetR repression strength of 0.186.
With TCCCTCTCAGTGTGGGAGA the figure was 0.234.
TCCCGTGCAGTCGTGGAGA registered a TetR repression strength of 1.
In the case of TCCCTGATAGTGCTCGAGA it was 0.215; in that of TCCCTGATAGTGGGGGAGA, 0.0581; in that of TCCCAATCAGTGGCAGAGA, 0.433.
In turn, TCCCGTTCAGTGATCGAGA had a TetR repression strength of 0.724.
The sequence TCCCGGACAGTCGACGAGA came in with a TetR repression strength of 0.0556.
For the sequence TCCCTATGAGTGTCAGAGA, the TetR repression strength came out at 0.238.
In the case of TCCCCGTCAGTGCGAGAGA it was 0.69; in that of TCCCATAAAGTGACGGAGA, 0.305.
For the sequence TCCCGGGTAGTTCGAGAGA, the TetR repression strength was determined as 0.289.
TCCCCAGGAGTGATGGAGA returned a TetR repression strength of 0.176.
On to TCCCTCGGAGTGGGAGAGA, for which the TetR repression strength worked out at 0.217.
TCCCTATCAGTCAATGAGA: the TetR repression strength amounted to 0.625.
With TCCCCGGTAGTTTGCGAGA the figure was 0.971; with TCCCCTCGAGTGTGTGAGA, 0.125; with TCCCCATGAGTAGTCGAGA, 1.03.
In the case of TCCCTGAGAGTCGTGGAGA it was 0.239.
As to TCCCTATCAGTACCAGAGA, the TetR repression strength came to 0.514.
For TCCCCCTGAGTTTATGAGA, the TetR repression strength stood at 0.265.
For the sequence TCCCTGTGAGTTGGTGAGA, the TetR repression strength came to 0.656.
Consider TCCCGTTTAGTATTTGAGA, for which the TetR repression strength was found to be 0.713.
Sequence TCCCGGTTAGTTCGAGAGA returned a TetR repression strength of 0.0821.
Take TCCCTTAGAGTCTATGAGA: the TetR repression strength came out at 0.159.
Sequence TCCCTTGGAGTATATGAGA yielded a TetR repression strength of 0.119.
In turn, TCCCGGCTAGTGTGGGAGA showed a TetR repression strength of 0.221.
TCCCATAAAGTTCATGAGA came in with a TetR repression strength of 0.36.
With TCCCTATCAGTAACTGAGA the figure was 0.474; with TCCCCCGAAGTTAAGGAGA, 0.155; with TCCCCCATAGTTAGGGAGA, 0.
TCCCGTTAAGTCTTGGAGA: the TetR repression strength is 0.302.
TCCCAGCGAGTGACCGAGA returned a TetR repression strength of 0.694.
For the sequence TCCCAGTCAGTTTGCGAGA, the TetR repression strength turned out to be 0.167.
Sequence TCCCGCTCAGTGACAGAGA returned a TetR repression strength of 0.715.
TCCCCAAAAGTTTTGGAGA came in with a TetR repression strength of 0.276.
TCCCACGGAGTTACGGAGA gave a TetR repression strength of 0.224.
Regarding TCCCCACTAGTGAAGGAGA, the TetR repression strength was 0.203.
With TCCCTATCAGTGCTCGAGA the figure was 0.993.
TCCCAGTAAGTCGGGGAGA yielded a TetR repression strength of 0.698.
Sequence TCCCGACAAGTGATAGAGA gave a TetR repression strength of 0.642.
Sequence TCCCGACGAGTAAGTGAGA returned a TetR repression strength of 0.0202.
As for TCCCTGGGAGTAAGGGAGA, the TetR repression strength was determined as 0.28.
In turn, TCCCGAGAAGTGCCTGAGA displayed a TetR repression strength of 0.178.
As to TCCCGCCGAGTAGTCGAGA, the TetR repression strength was determined as 0.18.
In the case of TCCCTATCAGTCGTAGAGA, the TetR repression strength is 0.557.
With TCCCATTTAGTTCGGGAGA the figure was 1.09.
In turn, TCCCGCGCAGTGTAAGAGA registered a TetR repression strength of 0.222.
The sequence TCCCATATAGTTTAGGAGA showed a TetR repression strength of 0.0773.
With TCCCCTCGAGTTGGGGAGA the figure was 0.121; with TCCCCGTTAGTTAAGGAGA, 0.149; with TCCCTAACAGTGATTGAGA, 0.745.
TCCCCTTTAGTTCGGGAGA yielded a TetR repression strength of 0.339.
TCCCGGAGAGTTAATGAGA showed a TetR repression strength of 0.225.
TCCCCGATAGTCGTGGAGA gave a TetR repression strength of 0.177.
Regarding TCCCACGCAGTAGGTGAGA, the TetR repression strength came to 0.138.
TCCCTATAAGTCGTAGAGA had a TetR repression strength of 0.503.
TCCCCTAAAGTGCGCGAGA: the TetR repression strength is 0.266.
Turning to TCCCGTCGAGTTTTTGAGA, the TetR repression strength is 0.363.
As for TCCCGGGAAGTGTGTGAGA, the TetR repression strength came out at 0.177.
Turning to TCCCACCGAGTAGGCGAGA, the TetR repression strength is 0.166.
For TCCCGTGCAGTGATTGAGA, the TetR repression strength is 0.165.
Turning to TCCCAATAAGTGTGCGAGA, the TetR repression strength was 0.242.
TCCCGTCCAGTGTGTGAGA returned a TetR repression strength of 0.22.
As to TCCCCGAGAGTGTGTGAGA, the TetR repression strength turned out to be 0.248.
With TCCCTATCAGTGTCTGAGA the figure was 0.556.
For TCCCTGTGAGTTTGGGAGA, the TetR repression strength was determined as 0.424.
TCCCTCATAGTAAGAGAGA: the TetR repression strength was 0.291.
The sequence TCCCTGCTAGTGGGGGAGA displayed a TetR repression strength of 0.0729.
TCCCTAGTAGTTGCGGAGA registered a TetR repression strength of 0.322.
With TCCCAAAGAGTGGGCGAGA the figure was 0.0498.
With TCCCAACTAGTCCTGGAGA, the TetR repression strength came out at 0.278.
In the case of TCCCTGAGAGTTGGTGAGA, the TetR repression strength came out at 0.164.
Take TCCCCCGGAGTACGTGAGA: the TetR repression strength is 0.187.
With TCCCTTTCAGTGATTGAGA, the TetR repression strength stood at 0.713.
TCCCGTAAAGTGGTGGAGA showed a TetR repression strength of 0.228.
In the case of TCCCGAGCAGTAACTGAGA it was 0.149; in that of TCCCTATCAGTGCGAGAGA, 0.452; in that of TCCCTGGCAGTGATAGAGA, 0.489.
Consider TCCCGACAAGTGCAGGAGA, for which the TetR repression strength turned out to be 0.684.
For the sequence TCCCGATCAGTGACAGAGA, the TetR repression strength turned out to be 0.742.
In the case of TCCCAGGGAGTGTTAGAGA it was 0.263; in that of TCCCCAGTAGTTTGCGAGA, 0.202; in that of TCCCTCTCAGTTATCGAGA, 0.603.
The sequence TCCCGAGTAGTCACTGAGA showed a TetR repression strength of 0.231.
As for TCCCAGAAAGTGGCGGAGA, the TetR repression strength was 0.316.
For the sequence TCCCTATCAGTACCTGAGA, the TetR repression strength came to 0.867.
With TCCCTTCCAGTCATTGAGA the figure was 0.225.
As for TCCCCACCAGTGGATGAGA, the TetR repression strength stood at 1.05.
Sequence TCCCTAAGAGTGCTGGAGA came in with a TetR repression strength of 0.768.
With TCCCAATCAGTTTGAGAGA the figure was 0.144; with TCCCGACTAGTTAGTGAGA, 0.25.
In the case of TCCCATAAAGTTCAAGAGA it was 0.224; in that of TCCCGGACAGTTGGTGAGA, 0.421.
TCCCTCGTAGTGAGTGAGA returned a TetR repression strength of 0.507.
On to TCCCCGGCAGTCTGGGAGA, for which the TetR repression strength worked out at 0.271.
Take TCCCGTCTAGTAGTGGAGA: the TetR repression strength is 0.468.
In the case of TCCCGTCGAGTTTGTGAGA, the TetR repression strength amounted to 0.772.
Take TCCCGGAGAGTTACAGAGA: the TetR repression strength was 0.245.
In the case of TCCCGACCAGTGCAGGAGA it was 0.805; in that of TCCCGGCCAGTCTGCGAGA, 0.967; in that of TCCCTTAAAGTGTTGGAGA, 0.334.
TCCCGGAAAGTCTGGGAGA gave a TetR repression strength of 0.153.
As for TCCCGTGGAGTGTCCGAGA, the TetR repression strength stood at 0.821.
TCCCTGTGAGTCTCAGAGA registered a TetR repression strength of 0.365.
With TCCCCGAAAGTCATAGAGA the figure was 0.452.
Sequence TCCCAATCAGTGTAAGAGA yielded a TetR repression strength of 0.74.
TCCCCGAGAGTCCTAGAGA displayed a TetR repression strength of 0.235.
The sequence TCCCAGTTAGTCTTTGAGA registered a TetR repression strength of 0.334.
With TCCCGCGCAGTCAGTGAGA the figure was 0.415.
With TCCCTTTTAGTGATAGAGA, the TetR repression strength was determined as 0.512.
With TCCCGGCAAGTGCTTGAGA the figure was 0.155; with TCCCGTGTAGTGATCGAGA, 0.209; with TCCCTATTAGTGCTAGAGA, 0.466.
TCCCGGTAAGTATTCGAGA registered a TetR repression strength of 0.175.
In the case of TCCCAGTCAGTCCCAGAGA it was 0.365; in that of TCCCGTTTAGTCGCGGAGA, 0.215.
TCCCCAGGAGTGGGCGAGA yielded a TetR repression strength of 0.894.
Take TCCCTGTCAGTTGGAGAGA: the TetR repression strength came out at 0.36.
Take TCCCGTTGAGTGTATGAGA: the TetR repression strength worked out at 0.181.
Take TCCCCATCAGTGGTAGAGA: the TetR repression strength stood at 0.417.
TCCCTGTCAGTCGGTGAGA registered a TetR repression strength of 0.378.
TCCCGACCAGTGCGGGAGA showed a TetR repression strength of 0.222.
Sequence TCCCCGGGAGTCCACGAGA came in with a TetR repression strength of 0.252.
With TCCCTTATAGTATCAGAGA, the TetR repression strength is 0.186.
With TCCCAAGGAGTCGGCGAGA the figure was 0.743.
